# Results: PubChem BioAssay (NCATS)
# Where “and” joins values, the source holds several entries; their conditions need not be identical. Equal entries are not always repeated. Inconclusive results are not listed. Calls of active or inactive are those of the source. Unless noted, calls come from the whole dose curve; as a rule, active = well fitted curve in the direction sought with a large enough effect; inconclusive = small, poorly fitted or top-dose-only effect, or another doubt; inactive = no such curve, though single readings can be large; an effect the other way counts as inactive or inconclusive.
# Assays:
# [1] = target: Peroxisome proliferator-activated receptor gamma (Homo sapiens) (UniProt P37231); experiment: qHTS assay for small molecule antagonists of peroxisome proliferator-activated receptor gamma signaling (AID 588537; active = well fitted inhibition curve with a large enough effect in the signal ratio, with a control signal flat, not every such curve was filed as active; the % refers to the signal ratio;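 note: reporter cells co-stimulated with 50 nM rosiglitazone agonist during compound treatment; % of control where 0% means no effect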)
# Sequence of Peroxisome proliferator-activated receptor gamma (Homo sapiens) (P37231 whole entry, looked up): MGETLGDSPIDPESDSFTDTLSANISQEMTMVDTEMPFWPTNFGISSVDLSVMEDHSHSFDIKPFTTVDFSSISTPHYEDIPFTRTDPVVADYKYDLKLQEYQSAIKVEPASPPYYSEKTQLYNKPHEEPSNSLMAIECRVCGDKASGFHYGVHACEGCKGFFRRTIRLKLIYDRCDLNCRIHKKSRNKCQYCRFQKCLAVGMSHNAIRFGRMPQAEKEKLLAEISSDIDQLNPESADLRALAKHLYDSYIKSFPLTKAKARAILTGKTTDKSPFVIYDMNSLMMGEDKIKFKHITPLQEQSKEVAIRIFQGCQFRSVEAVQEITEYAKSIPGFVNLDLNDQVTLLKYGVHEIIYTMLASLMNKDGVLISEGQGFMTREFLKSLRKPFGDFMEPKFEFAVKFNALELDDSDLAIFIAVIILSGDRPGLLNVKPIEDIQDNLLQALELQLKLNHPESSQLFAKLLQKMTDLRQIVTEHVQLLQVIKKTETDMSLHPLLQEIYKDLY
# Procedure, shortened: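 Antagonist-mode β-lactamase reporter screen run as a titration series. HEK293 PPARγ-UAS-bla cells are stimulated with rosiglitazone (50 nM final) for 16 h, then CCF4 is read at 460/530 nm. Data are scaled between DMSO and rosiglitazone and fitted to the Hill equation.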
# [2] = qHTS assay for small molecule agonists of retinoid X receptor alpha signaling (AID 588544); details: HEK293T RXRa-UAS-bla, beta-lactamase reporter, 18 h; 530 nm emission
# [3] = qHTS assay for small molecule agonists of the antioxidant response element (ARE) signaling pathway (AID 651741; active = well fitted activation curve with a large enough effect in the signal ratio; the % refers to the signal ratio; note: potency is the fitted concentration of half-maximal effect; for activation: % of control where 0% means no effect)
# Procedure, shortened: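 Beta-lactamase reporter under ARE control in HepG2 cells, 2,000 per well, was induced by 16 h compound treatment at 37 C. Read-out was fluorescence from LiveBLAzer B/G FRET substrate after 2 h at room temperature.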
# [4] = qHTS assay for small molecule activators of the human pregnane X receptor (PXR) signaling pathway (AID 720659; call rule not given here; note: 0% is about no effect)
# [5] = target: Glucocorticoid receptor (Homo sapiens) (UniProt P04150); experiment: qHTS assay for small molecule antagonists of glucocorticoid receptor signaling (AID 588533; active = well fitted inhibition curve with a large enough effect in the signal ratio, with a control signal flat, not every such curve was filed as active; the % refers to the signal ratio;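 note: cells stimulated with 2 nM dexamethasone as agonist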; note: potency is the fitted concentration of half-maximal effect)
# Sequence of Glucocorticoid receptor (Homo sapiens) (P04150 whole entry, looked up): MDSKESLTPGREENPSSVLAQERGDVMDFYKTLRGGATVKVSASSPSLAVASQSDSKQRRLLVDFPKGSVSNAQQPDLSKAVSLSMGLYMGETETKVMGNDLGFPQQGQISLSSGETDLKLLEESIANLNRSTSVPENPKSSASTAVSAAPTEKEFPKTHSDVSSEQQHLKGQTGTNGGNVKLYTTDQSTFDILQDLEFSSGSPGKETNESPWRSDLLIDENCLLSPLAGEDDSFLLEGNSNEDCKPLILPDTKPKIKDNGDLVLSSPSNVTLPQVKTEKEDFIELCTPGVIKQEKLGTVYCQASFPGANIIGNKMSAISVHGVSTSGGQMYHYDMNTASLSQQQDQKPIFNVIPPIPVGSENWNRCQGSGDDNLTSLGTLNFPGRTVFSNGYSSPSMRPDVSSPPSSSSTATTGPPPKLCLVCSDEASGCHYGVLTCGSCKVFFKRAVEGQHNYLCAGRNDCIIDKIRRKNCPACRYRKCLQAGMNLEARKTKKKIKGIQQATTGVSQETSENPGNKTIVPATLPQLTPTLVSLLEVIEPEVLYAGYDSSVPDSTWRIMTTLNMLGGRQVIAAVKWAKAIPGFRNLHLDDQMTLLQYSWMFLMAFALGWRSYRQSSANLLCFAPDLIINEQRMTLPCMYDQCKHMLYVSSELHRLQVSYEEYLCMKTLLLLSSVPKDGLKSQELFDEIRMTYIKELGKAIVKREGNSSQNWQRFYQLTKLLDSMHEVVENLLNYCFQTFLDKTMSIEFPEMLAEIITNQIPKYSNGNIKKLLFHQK
# Procedure, shortened: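 Antagonist-mode qHTS: compound titrations added to GRE-bla HeLa cells, then dexamethasone 2 nM final; 18 h, 37 C. CCF4 FRET fluorescence normalized to dexamethasone and DMSO; IC50 from Hill fit.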
# [6] = target: Thyroid hormone receptor beta (Homo sapiens) (UniProt P10828); experiment: qHTS assay for small molecule antagonists of thyroid hormone receptor beta signaling (AID 588547; active = well fitted inhibition curve with a large enough effect in the signal ratio, with a control signal flat, not every such curve was filed as active; the % refers to the signal ratio;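 note: cells stimulated with 0.4 nM T3 agonist during compound exposure; series mostly up to about 77 µM; % is set by controls: 0 for no effect and ±100 for the full control effect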); details: TR-UAS-bla HEK293, beta-lactamase ratio, antagonist mode, 18 h
# Sequence of Thyroid hormone receptor beta (Homo sapiens) (P10828 whole entry, looked up): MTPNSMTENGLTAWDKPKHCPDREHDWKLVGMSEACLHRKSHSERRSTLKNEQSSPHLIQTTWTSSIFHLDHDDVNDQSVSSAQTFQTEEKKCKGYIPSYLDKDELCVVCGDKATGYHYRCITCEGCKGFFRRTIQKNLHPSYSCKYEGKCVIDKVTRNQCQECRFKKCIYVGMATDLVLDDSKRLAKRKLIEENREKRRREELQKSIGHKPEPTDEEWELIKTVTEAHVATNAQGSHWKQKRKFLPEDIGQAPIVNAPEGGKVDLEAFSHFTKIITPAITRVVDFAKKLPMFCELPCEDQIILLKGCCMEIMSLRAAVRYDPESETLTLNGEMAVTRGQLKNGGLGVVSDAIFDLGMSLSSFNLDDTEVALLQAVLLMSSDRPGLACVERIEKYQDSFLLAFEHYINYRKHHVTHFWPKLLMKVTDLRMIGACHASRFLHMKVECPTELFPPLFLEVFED
# Procedure, shortened: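 Inhibition of T3-driven (0.4nM final) beta-lactamase reporter activity was measured over 0.59 nM to 92 uM compound after 18 h at 37 C. The cells were GripTite HEK293 TR-UAS-bla in charcoal/dextran-stripped serum, with CCF4 ratio read-out and IC50 from Hill fits.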
# [7] = qHTS assay for small molecule antagonists of peroxisome proliferator-activated receptor delta signaling (AID 588535; active = well fitted inhibition curve with a large enough effect in the signal ratio, with a control signal flat, not every such curve was filed as active; the % refers to the signal ratio;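 for max response: cells co-treated with a PPAR-delta agonist as stimulator during compound exposure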); details: HEK293T PPARd-UAS-bla, beta-lactamase FRET ratio, 18 h; 460 nm channel
# Procedure, shortened: (§1)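 Titrations were run on PPAR-delta-UAS-bla HEK293T cells in charcoal/dextran-stripped serum, incubated 18 h at 37 C. CCF4 fluorescence (460/530 nm) after 2 h RT; Hill equation yields IC50 and maximal response.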
# [8] = target: Peroxisome proliferator-activated receptor delta (Homo sapiens) (UniProt Q03181); experiment: as above
# Sequence of Peroxisome proliferator-activated receptor delta (Homo sapiens) (Q03181 whole entry, looked up): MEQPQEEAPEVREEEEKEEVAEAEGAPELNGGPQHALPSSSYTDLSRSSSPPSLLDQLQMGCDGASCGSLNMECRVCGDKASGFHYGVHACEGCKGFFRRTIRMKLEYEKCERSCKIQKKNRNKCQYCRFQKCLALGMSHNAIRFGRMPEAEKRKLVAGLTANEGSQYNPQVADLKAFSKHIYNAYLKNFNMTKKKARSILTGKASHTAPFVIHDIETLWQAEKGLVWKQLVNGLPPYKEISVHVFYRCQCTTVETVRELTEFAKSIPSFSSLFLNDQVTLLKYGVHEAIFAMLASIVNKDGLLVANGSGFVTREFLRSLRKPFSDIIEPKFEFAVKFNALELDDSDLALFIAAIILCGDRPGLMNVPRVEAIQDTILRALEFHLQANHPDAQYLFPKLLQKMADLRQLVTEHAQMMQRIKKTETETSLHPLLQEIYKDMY
# Procedure, shortened: as §1
# [9] = target: Cytochrome P450 3A4 (Homo sapiens) (UniProt P08684); experiment: qHTS Assay for Inhibitors and Substrates of Cytochrome P450 3A4 (AID 884); note: potency is the fitted concentration of half-maximal effect; nearly all actives have a fitted effect of over 50% in size
# Sequence of Cytochrome P450 3A4 (Homo sapiens) (P08684 whole entry, looked up): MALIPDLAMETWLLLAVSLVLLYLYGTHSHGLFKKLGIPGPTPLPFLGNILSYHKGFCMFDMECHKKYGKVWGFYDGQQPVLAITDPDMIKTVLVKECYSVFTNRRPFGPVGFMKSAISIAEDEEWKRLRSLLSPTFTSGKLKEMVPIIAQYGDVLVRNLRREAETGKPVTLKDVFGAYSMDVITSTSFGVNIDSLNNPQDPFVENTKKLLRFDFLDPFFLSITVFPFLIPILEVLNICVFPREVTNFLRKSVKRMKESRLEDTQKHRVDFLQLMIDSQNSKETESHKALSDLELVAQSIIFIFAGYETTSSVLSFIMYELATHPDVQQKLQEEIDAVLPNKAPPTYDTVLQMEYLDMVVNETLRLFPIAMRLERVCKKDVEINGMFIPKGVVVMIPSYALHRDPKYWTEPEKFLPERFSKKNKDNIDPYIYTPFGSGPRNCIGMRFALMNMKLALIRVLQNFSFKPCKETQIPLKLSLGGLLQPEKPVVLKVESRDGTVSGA
# Procedure, shortened: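 Luminescent readout of luciferin produced by CYP3A4 (20 nM) dealkylation of Luciferin-PPXE, 25 uM (its KM). NADPH-driven reaction ran 60 min at RT after 10 min compound preincubation; data scaled to 57 uM ketoconazole as 100% inhibition.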
# [10] = target: Cytochrome P450 3A4 (Homo sapiens) (UniProt P08684); experiment: qHTS Assay for Activators of Cytochrome P450 3A4 (AID 885); note: nearly all actives have a fitted effect of over 65% in size
# Procedure, shortened: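 Activators are scored by enhanced luminescence from CYP3A4 conversion of luciferin-PPXE (25uM, equal to KM) to luciferin, after 60 min at RT with an NADPH-regenerating system.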
# [11] = Cell Viability - LYMP2-001 (AID 921); note: potency is the fitted concentration of half-maximal effect; nearly all actives have a fitted effect of over 70% in size
# Procedure, shortened: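 CellTiter-Glo luminescence (intracellular ATP) after 24 hr compound exposure at 37 C, 2500 lymphoblastoid cells/well in complete medium. AC50 fitted with standard Hill equation; tetraoctylammonium bromide positive control.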
# [12] = MultiTox-Fluor Cytotoxicity Assay - LYMP1-002 - Dead Cells (AID 960); note: potency is the fitted concentration of half-maximal effect; nearly all actives have a fitted effect of over 60% in size
# Procedure, shortened: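 Dead-cell fluorescence (Ex/Em 485/520) after 16 h compound exposure at 37 C of LYMP1-002 lymphoblastoid cells in complete medium; AC50 by Hill equation, with data scaled between DMSO and 15 uM tetraoctylammonium bromide.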
# [13] = MultiTox-Fluor Cytotoxicity Assay - LYMP1-003 - Dead Cells (AID 961); note: potency is the fitted concentration of half-maximal effect; nearly all actives have a fitted effect of over 70% in size
# Procedure, shortened: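 LYMP1-003 lymphoblastoid, 2500 cells/well, 5 hr settle then 16 hr cpd at 37 C; MultiTox-Fluor reagent 60 min RT; Ex/Em 485/520 dead-cell signal; norm. DMSO = 0%, 15 uM tetraoctylammonium bromide = 100%; Hill AC50.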
# [14] = Cell Viability - LYMP2-003 (AID 965);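 note: potency is the fitted concentration of half-maximal effect; cells exposed to compounds for 24 h before reading; nearly all actives have a fitted effect of over 50% in size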
# Procedure, shortened: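 CellTiter-Glo luminescence (cellular ATP) after 24 h compound exposure at 37 C in complete medium; 2500 cells/well, 5 h settling beforehand. Concentration-response fitted to standard Hill equation for AC50. Tetraoctylammonium bromide served as positive control.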
# [15] = Cell Viability - LYMP2-011 (AID 969); note: potency is the fitted concentration of half-maximal effect; nearly all actives have a fitted effect of over 60% in size
# Procedure, shortened: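 Cytotoxicity qHTS with ATP content as read-out: lymphoblastoid cells (2500/well) exposed to compound for 24 h at 37 C, then luciferase luminescence measured. Concentration-response data fitted with the standard Hill equation to give AC50.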
# [16] = Cell Viability - LYMP2-013 (AID 970); note: potency is the fitted concentration of half-maximal effect; nearly all actives have a fitted effect of over 55% in size
# Procedure, shortened: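 qHTS cytotoxicity: ATP-dependent luminescence (CellTiter-Glo, 30 min room temperature) read after 24 h compound exposure at 37 C of 2500 LYMP2-013 lymphoblastoid cells per well. Concentration-response fitted with Hill equation to give AC50.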
# [17] = target: Androgen receptor (Homo sapiens) (UniProt P10275); experiment: qHTS assay for small molecule agonists of androgen receptor signaling (AID 588515; active = well fitted curve in the direction sought with a large enough effect in the signal ratio, with a control signal flat; the % refers to the signal ratio; note: % is set by controls: 0 for no effect and ±100 for the full control effect); details: AR-UAS-bla HEK293, beta-lactamase ratio, agonist 16 h; stronger effect = higher value
# Sequence of Androgen receptor (Homo sapiens) (P10275 whole entry, looked up): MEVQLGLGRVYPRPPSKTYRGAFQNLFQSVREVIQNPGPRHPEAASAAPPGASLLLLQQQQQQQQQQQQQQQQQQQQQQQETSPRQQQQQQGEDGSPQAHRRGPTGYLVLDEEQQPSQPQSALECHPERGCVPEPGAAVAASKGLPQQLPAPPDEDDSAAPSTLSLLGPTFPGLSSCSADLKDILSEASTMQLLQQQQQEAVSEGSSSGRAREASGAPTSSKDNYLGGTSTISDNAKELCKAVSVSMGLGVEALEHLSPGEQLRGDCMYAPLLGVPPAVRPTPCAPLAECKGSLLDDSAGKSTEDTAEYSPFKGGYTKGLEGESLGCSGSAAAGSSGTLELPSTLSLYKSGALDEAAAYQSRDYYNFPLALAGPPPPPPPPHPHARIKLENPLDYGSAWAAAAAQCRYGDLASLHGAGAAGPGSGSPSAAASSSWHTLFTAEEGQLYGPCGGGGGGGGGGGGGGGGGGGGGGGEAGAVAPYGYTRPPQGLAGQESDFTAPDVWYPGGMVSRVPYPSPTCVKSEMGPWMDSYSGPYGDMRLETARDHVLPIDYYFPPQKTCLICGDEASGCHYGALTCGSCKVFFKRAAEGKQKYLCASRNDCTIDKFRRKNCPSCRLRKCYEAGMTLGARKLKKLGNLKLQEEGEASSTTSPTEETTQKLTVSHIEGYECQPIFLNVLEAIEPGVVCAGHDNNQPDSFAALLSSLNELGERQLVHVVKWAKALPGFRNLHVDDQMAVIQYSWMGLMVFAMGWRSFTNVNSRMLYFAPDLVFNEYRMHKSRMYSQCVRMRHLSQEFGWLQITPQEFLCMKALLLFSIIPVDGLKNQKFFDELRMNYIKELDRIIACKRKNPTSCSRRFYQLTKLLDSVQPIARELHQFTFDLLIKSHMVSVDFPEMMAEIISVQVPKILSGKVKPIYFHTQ
# Procedure, shortened: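 Stimulation of an AR-responsive β-lactamase reporter in GripTite HEK293 cells was measured after 16 h compound exposure at 37 °C, via CCF4 fluorescence after 2 h RT. EC50 from Hill fits, normalized to R1881 at 30 nM.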
# [18] = target: Androgen receptor (Homo sapiens) (UniProt P10275); experiment: qHTS assay for small molecule antagonists of androgen receptor signaling (AID 588516; active = well fitted curve in the direction sought with a large enough effect in the signal ratio, with a control signal flat, not every such curve was filed as active; the % refers to the signal ratio; note: % is set by controls: 0 for no effect and ±100 for the full control effect)
# Procedure, shortened: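 HEK293 AR-UAS-bla cells, 10% dialyzed FBS medium; cpd titration + R1881 10 nM final, 16 h 37 C; CCF4 2 h RT; FRET ratio; IC50/efficacy via Hill fit.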
# [19] = target: Bile acid receptor (Homo sapiens) (UniProt Q96RI1); experiment: qHTS assay for small molecule agonists of farnesoid X receptor signaling (AID 588527; calls by dose curve;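 note: series mostly up to about 77 µM; 0% = vehicle basal and 100% = reference agonist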); details: HEK293T FXR-UAS-bla, beta-lactamase ratio, 16 h; activation: stronger effect = higher value
# Sequence of Bile acid receptor (Homo sapiens) (Q96RI1 whole entry, looked up): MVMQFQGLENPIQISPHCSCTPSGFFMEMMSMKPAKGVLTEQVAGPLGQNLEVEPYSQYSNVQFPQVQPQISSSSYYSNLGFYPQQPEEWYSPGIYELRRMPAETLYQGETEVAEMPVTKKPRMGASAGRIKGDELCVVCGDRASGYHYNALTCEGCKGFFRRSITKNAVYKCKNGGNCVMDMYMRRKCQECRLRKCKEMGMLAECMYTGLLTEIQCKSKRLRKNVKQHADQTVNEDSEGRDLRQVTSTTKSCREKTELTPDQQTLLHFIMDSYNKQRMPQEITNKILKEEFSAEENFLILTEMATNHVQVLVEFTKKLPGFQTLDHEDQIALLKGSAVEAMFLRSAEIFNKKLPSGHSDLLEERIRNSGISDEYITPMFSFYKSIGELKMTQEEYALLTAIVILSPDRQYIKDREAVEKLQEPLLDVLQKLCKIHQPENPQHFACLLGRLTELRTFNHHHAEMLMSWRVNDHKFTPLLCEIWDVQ
# Procedure, shortened: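 Read-out: beta-lactamase reporter fluorescence with CCF4 substrate in GeneBLAzer FXR-UAS-bla HEK293T cells, after 16 h compound exposure at 37 C. Response scaled between DMSO basal (0%) and chenodeoxycholic acid at 100 uM (100%).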
smiles,measurement,setting,value
OC(Cn1cncn1)(c1ccc(F)cc1)c1ccccc1F (stereo not drawn),Potency,[1],inactive
same,max response,[2],-7.56%
same,Potency,[3],inactive
same,outcome,[4],inactive
CC(C)(C)C(=O)[C@H](Oc1ccc(Cl)cc1)n1cncn1,Potency,[5],inactive
same,Potency,[1],inactive
same,max response,[2],21.3%
same,activity change % (negative = inhibition),[6],-10.2% (inactive)
CCOP(=O)(OCC)SCCSCC,max response,[2],-10.7%
same,activity change % (negative = inhibition),[6],-4.38% (inactive)
same,outcome,[4],inactive
CCNc1nc(NCC)nc(SC)n1,Potency,[5],inactive
same,max response,[2],-4.09%
same,activity change % (negative = inhibition),[6],-6.04% (inactive)
same,outcome,[4],inactive
Brc1c(Br)c(Br)c(Br)c(Br)c1Br,Potency,[5],inactive
same,max response,[7],-24.6%
same,Potency,[8],inactive
same,Potency,[1],inactive
same,max response,[2],-7.75%
same,outcome,[4],inactive
CCN(CC)c1nc(C)cc(OP(=S)(OC)OC)n1,Potency,[5],inactive
same,max response,[7],56.7%
same,Potency,[8],inactive
same,Potency,[1],inactive
same,max response,[2],26.8%
same,activity change % (negative = inhibition),[6],-11.6% (inactive)
same,outcome,[4],inactive
CCCCC(C#N)(Cn1cncn1)c1ccc(Cl)cc1 (stereo not drawn),max response,[7],26.8%
same,Potency,[8],inactive
same,max response,[2],3.82%
same,activity change % (negative = inhibition),[6],6.16% (inactive) and 3.62% (inactive)
c1cc(OCC2CO2)cc(OCC2CO2)c1 (stereo not drawn),Potency,[9],15.8 µM (active)
same,Potency,[10],inactive
same,Potency,[11],31.6 µM (active)
same,Potency,[12],25.1 µM (active)
same,Potency,[13],39.8 µM (active)
same,Potency,[14],25.1 µM (active)
same,Potency,[15],39.8 µM (active)
same,Potency,[16],50.1 µM (active)
same,activation,[17],-20.7% (inactive)
same,Potency,[18],inactive
same,activation,[19],0.408% (inactive)
same,Potency,[5],inactive
same,max response,[7],21.9%
same,Potency,[8],inactive
same,Potency,[1],inactive
same,activity change % (negative = inhibition),[6],15% (inactive)
Clc1ccccc1-c1nnc(-c2ccccc2Cl)nn1,max response,[7],-44.7%
same,Potency,[8],inactive
same,Potency,[1],inactive
same,max response,[2],-1.99%
Nc1nc(N)nc(Cl)n1,Potency,[5],inactive
same,Potency,[1],inactive
same,max response,[2],-8.55% and -12.5% and -6.12%
same,Potency,[3],inactive
same,outcome,[4],inactive
CC1(C)Cc2cccc(O)c2O1,activity change % (negative = inhibition),[6],-2.82% (inactive)
same,Potency,[3],inactive
same,outcome,[4],inactive
COP(=O)(OC)O/C(C)=C/C(=O)N(C)C,max response,[7],-17.4%
same,Potency,[8],inactive
same,outcome,[4],inactive
O=C=Nc1ccc(Cl)cc1,max response,[7],-52.1%
same,Potency,[8],inactive
same,max response,[2],-14.4%
same,outcome,[4],inactive
COc1cnc(OC)n2nc(NS(=O)(=O)c3c(OCC(F)F)cccc3C(F)(F)F)nc12,Potency,[1],inactive
same,activity change % (negative = inhibition),[6],9.04% (inactive)
same,outcome,[4],inactive
C=CC(=O)OCC(CO)(COC(=O)C=C)COC(=O)C=C,Potency,[9],7.94 µM (active)
same,Potency,[10],inactive
same,Potency,[11],3.16 µM (active)
same,Potency,[12],3.16 µM (active)
same,Potency,[13],7.94 µM (active)
same,Potency,[14],3.98 µM (active)
same,Potency,[15],5.01 µM (active)
same,Potency,[16],5.01 µM (active)
same,Potency,[5],22.4 µM (active) and 20 µM (active)
same,Potency,[3],24.3 µM (active)
CS(=O)(=O)c1cc(C(F)(F)F)ccc1C(=O)c1cnoc1C1CC1,max response,[7],51.3%
same,Potency,[8],inactive
same,Potency,[1],inactive
